Measurements as given in PubChem BioAssay (NCATS).
Results filed as inconclusive are left out. Values without a mark were called inactive. Activity calls are given as the source filed them. The call rests on the fitted dose curve; in most records, active means well fitted activation curve with a large enough effect; inconclusive means small, poorly fitted or top-dose-only effect; inactive means flat fitted curve, though single readings scatter.

Assay: Validation screen for small molecules that induce DNA re-replication in SW480 colon adenocarcinoma cells (AID 504364); on activity (re-replication induction): 0% is about no effect
Conditions: DNA re-replication phenotype (high-content imaging); series mostly up to 46.1 µM; activity (re-replication induction): at the top concentration
Description: H Molecular Libraries Probe Production Network [MLPCN]
NIH Chemical Genomics Center [NCGC]
Assay Provider: Melvin DePamphilis, NICHD, NIH
Eukaryotic cells normally restrict genome duplication to once per cell division. When this process is aberrant, DNA re-replication occurs when cells reinitiate DNA replication before the first round of replication is complete. DNA re-replication induces the DNA damage response, arrests cell proliferation, and triggers apoptosis. The cell cycle components cyclin A, Cdt-1, Cdc6 and geminin are critical regulators of this process and their misregulation results in DNA re-replication in normal and cancer cells. To identify compounds that induce re-replication in normal cells, an image-based assay was used to measure DNA content of nuclei, as detected by the fluorescent DNA binding dye, Hoechst. Cell nuclei were imaged by a fluorescence scanning plate imager and compounds that induce DNA re-replication were identified by the increase of nuclei with elevated fluorescence intensity.#
For screening, 250 cells in 5 uL/well were dispensed into black clear 1536-well plates (Aurora) using a solenoid-based dispenser. Following transfer of 23 nL compound or DMSO vehicle by a pin tool, the plates were incubated 48 hr at 37 C and 5% CO2. After addition of 1 uL/well Hoescht stain, the plates were incubated 40 min at 37 C, 5% CO2 and total intensity of fluorescent objects (nuclei) were enumerated by an Acumen Explorer Ex3 (TTP LabTech) fluorescence scanning plate imager (405 nm excitation, 500-530 nm emission).
Keywords: NIH Roadmap, MLPCN, MLI, MLSMR, qHTS, NCGC, DNA replication, cancer
Potency means the concentration at half of the fitted maximal effect.

SMILES | activity (re-replication induction) | Potency
C[C@H](Cc1ccc(O)c(O)c1)[C@@H](C)Cc1ccc(O)c(O)c1 | 16% | 
O=C(NCC1CCCCN1)c1cc(OCC(F)(F)F)ccc1OCC(F)(F)F (configuration not stated) | -15.3% | 
COc1cc2nc(N3CCN(C(=O)C4CCCO4)CC3)nc(N)c2cc1OC (configuration not stated) | -21.1% | 
Cc1cc(O)c2c(c1)C(=O)c1cc(O)cc(O)c1C2=O | 6.7% | 
O=c1c(O)c(-c2ccc(O)cc2O)oc2cc(O)cc(O)c12 | -2.89% | 
O=C(O)c1cccnc1Nc1cccc(C(F)(F)F)c1 | 0.456% | 
NC(=NCc1ccccc1)NC(=O)c1nc(Cl)c(N)nc1N | -4.05% | 
COc1ccc2cc([C@H](C)C(=O)O)ccc2c1 | -0.519% | 
O=c1cc(N2CCOCC2)oc2c(-c3ccccc3)cccc12 | 1.69% | 
CC(C)c1ccc2c(c1)c(SC(C)(C)C)c(CC(C)(C)C(=O)O)n2Cc1ccc(Cl)cc1 | 16.7% | 
CCN(CC)C(=S)SSC(=S)N(CC)CC |  | 206 nM (active)
O=C1c2ccccc2-c2n[nH]c3cccc1c23 | -0.873% | 
Cc1c(OCC(F)(F)F)ccnc1CS(=O)c1nc2ccccc2[nH]1 (configuration not stated) | 14.7% | 
CC1(C)NC(=O)N(c2ccc([N+](=O)[O-])c(C(F)(F)F)c2)C1=O | 3.81% | 
C[C@@H](N)C1CCC(C(=O)Nc2ccncc2)CC1 (some centres not stated) | 0.073% | 
Cc1cccc(C#Cc2ccccc2)n1 | -10.9% | 

SMILES | activity (re-replication induction) | Potency
NNc1nncc2ccccc12 | -11.7% | 
CN(C)CCCC1(c2ccc(F)cc2)OCc2cc(C#N)ccc21 (configuration not stated) | -12.1% | 
CC1(C)C(=O)N(CCN2CCC(C(=O)c3ccc(F)cc3)CC2)c2ccccc21 | -1.77% | 
Nc1nc(OCc2ccccc2)c2[nH]cnc2n1 | -8.97% | 
O=C(CCc1ccc(O)cc1)c1c(O)cc(O)cc1O | -1.57% | 
Oc1ccc(-c2nc(-c3ccc(F)cc3)c(-c3ccncc3)[nH]2)cc1 | -7.12% | 
NCCCCNCCCN | -0.357% | 
O=C1c2c(O)cc(O)cc2OC(c2ccc(O)c(O)c2)C1O (configuration not stated) | 3.08% | 
COc1ccccc1N1CCN(CCN(C(=O)C2CCCCC2)c2ccccn2)CC1 | 19.6% | 
CNC[C@H](O)c1ccc(O)c(O)c1 | -7.18% | 
O=C(c1ccccc1)c1ccc2n1CCC2C(=O)O (configuration not stated) | -1.52% | 
O=c1c(O)c(-c2cc(O)c(O)c(O)c2)oc2cc(O)cc(O)c12 | -2.72% | 
O=Nc1c(-c2c(O)[nH]c3cc(Br)ccc23)[nH]c2ccccc12 | -10.2% | 
CC(=O)O[C@H]1C(=O)[C@@]2(C)C([C@H](OC(=O)c3ccccc3)[C@]3(O)C[C@H](OC(=O)[C@H](O)[C@@H](NC(=O)c4ccccc4)c4ccccc4)C(C)=C1C3(C)C)[C@]1(OC(C)=O)CO[C@@H]1C[C@@H]2O (some centres not stated) |  | 9.2 nM (active)
Cc1nc2n(c(=O)c1CCN1CCC(c3noc4cc(F)ccc34)CC1)CCCC2 | -4.55% | 
CC(=O)N1CCN(c2ccc(OC[C@H]3CO[C@](Cn4ccnc4)(c4ccc(Cl)cc4Cl)O3)cc2)CC1 | -0.83% | 
